Assay outcomes deposited in PubChem BioAssay by National Center for Advancing Translational Sciences (NCATS).
This is a sample that favours compounds with a hit; in the whole collection about 11% have one here.
Tau fluor counter = counter-screen for tau fibril formation inhibitors | tau K18 P301L Alexa594 fluorescence, heparin fibrillization | Potency, µM (top dose mostly 57.7 µM), for the others: top-dose activity change, negative = decrease | actives 0.93% (n = 280,000); also: potency is read from the fitted curve at half-maximal effect; nearly all actives have a fitted effect of over 55% in size
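Human K18 P301L tau (15 uM unlabeled plus 0.24 uM Alexa 594-labeled, final) in 100 mM sodium acetate pH 7 was mixed with compound and 20 uM heparin and incubated 6 hr at 37 C.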
Tau fibril FP = blocks human tau fibril formation measured by polarization | P10636 | K18 P301L tau heparin fibrillization, Alexa594 FP, 6 h | Potency, µM (highest dose often 57.7 µM), for the others: at the highest dose activity, negative = inhibition, usual class: inhibitors | actives 0.39% (n = 280,000); also: potency is read from the fitted curve at half-maximal effect; nearly all actives have a fitted effect of over 55% in size
Target sequence (P10636 561-689 P618L limits assumed): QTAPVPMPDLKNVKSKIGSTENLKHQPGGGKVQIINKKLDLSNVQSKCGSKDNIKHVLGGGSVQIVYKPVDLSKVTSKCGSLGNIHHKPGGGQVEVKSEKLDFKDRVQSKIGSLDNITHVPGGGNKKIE
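Recombinant K18 P301L […], labeled with Alexa 594 at 0.24 uM over 15 uM unlabeled; heparin inducer 20 uM final; 37 C, 6 hr; FP endpoint.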
Coupling enz = coupling enzyme interference in Giardia aldolase counter-screen; activity change, negative = inhibition, % at 58.2 µM, hits read low; actives 0.67% (n = 290,000); coupling enzyme system counterscreen, AmpLite Red fluorescence; in the data active = activity change below about -30%
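Final compound at 57.5 uM, incubated 10 min at RT with coupling enzyme reagent (glyceraldehyde-3-phosphate), then 20 min with substrate and AmpLite Red detection. Fluorescence read at 525/598 nm; tests interference with the coupling assay, not aldolase inhibition.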
Tau ThT inhib = blocks human tau fibril formation measured by thioflavin T. Potency, µM (series often up to 57.4 µM), for inactives: top-dose activity, negative = inhibition, usual class: inhibitors. AID 1460. recombinant tau K18 P301L, heparin-induced fibrillization, ThT fluorescence. actives 2.1% (n = 270,000). P10636; also: potency is read from the fitted curve at half-maximal effect; nearly all actives have a fitted effect of over 55% in size
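Fibril formation assay: tau K18 P301L at 15 uM with trace Alexa 594 label, heparin inducer 20 uM, pH 7 sodium acetate buffer, 37 C for 6 hr; endpoint ThT signal.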
G9a block = inhibitors of human histone lysine methyltransferase G9a | Q96KQ7 | G9a H3K9 monomethylation, AlphaScreen, 2 h | Potency, µM (highest dose often 102 µM), without a hit: at the top dose activity, negative = inhibition, hits mostly inhibitors | actives 8.8% (n = 350,000) | AID 504332; also: potency is read from the fitted curve at half-maximal effect; nearly all actives have a fitted effect of over 75% in size
Target sequence (Q96KQ7 913-1193 limits assumed): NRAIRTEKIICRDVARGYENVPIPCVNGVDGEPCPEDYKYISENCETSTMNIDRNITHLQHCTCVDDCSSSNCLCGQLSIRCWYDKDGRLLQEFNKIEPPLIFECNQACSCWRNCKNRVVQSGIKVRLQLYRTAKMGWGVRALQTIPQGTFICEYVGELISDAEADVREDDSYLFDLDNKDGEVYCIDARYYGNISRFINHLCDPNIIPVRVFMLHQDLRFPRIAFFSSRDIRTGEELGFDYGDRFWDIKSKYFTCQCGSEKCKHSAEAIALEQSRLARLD
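Step 1: enzyme (final 20 nM) with compound, 15 min RT. Step 2: substrate peptide 500 nM and SAM 20 uM, 2 h RT. Step 3: anti-H3K9me1 antibody and AlphaScreen beads, 10 min, then plate read.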
Sfp PPTase inh = Sfp phosphopantetheinyl transferase inhibition | AID 1490 | actives 3.5% (n = 310,000) | Q9F4F7 | Biochemical Sfp PPTase activity, qHTS | Potency, µM, for the others: largest response in the series, negative = inhibition, usual class: inhibitors;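 also: the enzyme is Sfp with the accession as filed and its product quenches rhodamine fluorescence; potency is read from the fitted curve at half-maximal effect; 0% = enzyme reaction without inhibitor and -100% = no enzyme wells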
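Sfp 15 nM + cpd, 15 min RT; start w/ rhodamine-CoA 5 uM, BHQ-2-YbbR 12.5 uM (final); 50 mM Hepes pH 7.6, 10 mM MgCl2, 0.01% NP-40, 0.01% BSA; read 525/598 nm at 0 and 30 min.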
* hit, by the source's call; ? = inconclusive; . = no result given; [ ] = dose if it differs, or a comment. Unless noted, calls follow the shape of the dose curve; as a rule, active = well fitted curve in the direction sought with a large enough effect; inconclusive = small, poorly fitted or top-dose-only effect, or another doubt; inactive = no such curve, though single readings can be large; an effect the other way counts as inactive or inconclusive. Unless noted, % is scaled to controls: 0 for no effect and ±100 for the full control effect.

SMILES | Tau fluor counter | Tau fibril FP | Coupling enz | Tau ThT inhib | G9a block | Sfp PPTase inh
Cc1cc2nnc(SCc3ccc(F)cc3)n2c2ccccc12 | -2% | -10% | . | -11% | -9%[59 µM] | .
COc1cccc(Cn2c(=O)c(-c3ccc(Cl)cc3)nc3cnc(N4CCNCC4)nc32)c1 | . | . | -2 | . | 4%[0.501 µM] | 40µM*
Cc1ccc(Sc2ncccc2C(=O)NCC(c2ccc(F)cc2)N2CCOCC2)cc1C (centres undefined) | . | . | . | . | 0.89µM* | .
Cc1ccc(NC(=O)CCC(=O)NNC(=S)Nc2ccccc2)c(C)c1 | -5%[2.34 µM] | -4%[2.34 µM] | 0 | ? | . | 10%
Cc1ccc(-c2cc3nc(C)cc(C)n3n2)cc1 | -1% | 1% | -7 | -11% | 3% | 8%
CN1CC(=O)N(CC(=O)Nc2cc(Cl)cc(Cl)c2)C1=O | -5% | 5% | 0 | -2% | -28% | 11%
O=C(NN1C(=O)/C(=C/c2cccc(O)c2)SC1=S)c1ccccc1O | . | . | 7 | . | -8%[59 µM] | 0%
CCCn1c(SCC(=O)c2ccc3c(c2)OCCO3)n[nH]c1=O | -5% | 0% | 0 | -8% | 11% | -19%
CCOC(=O)c1c(CSc2ccccc2)n(C)c2cc(Br)c(OC)c(O)c12 | . | . | 0 | . | 21% | 13%
O=C(NCC1CC1)C1(S(=O)(=O)c2ccccc2)CC=CC1 | . | . | 4 | . | -2% | 4%
CCOC(=O)N1CCN(C(=O)c2ccc3nc(N4CCC(C)CC4)sc3c2)CC1 | 2% | -4% | 4 | -6% | 20%[0.0925 µM] | -3%
CCOc1ccc(NC(=O)CSc2cn[nH]n2)cc1 | . | . | . | . | -14% | .
C[C@H](NC(=O)c1[nH]cnc1C(=O)Nc1ccc(Cl)cc1)C(=O)OC(C)(C)C | ? | 25µM* | -4 | 10% | -2%[12.7 µM] | 22%
COc1cc(C(=S)N2CCCC2)ccc1O | 3% | 0% | 1 | 4% | 14µM* | ?
O=C(NC1CCCC1)c1sc(=S)n2c1[nH]c(=O)c1ccccc12 | ? | 11% | 2 | 16µM* | ? | -24%
COc1ccc(CCNC(=O)CSc2ncc3c(n2)-c2cc(Cl)ccc2N(Cc2ccccc2)S3(=O)=O)cc1OC | -21% | -9% | . | 9% | -8%[59 µM] | .
O=C(Cc1ccccc1)NCCS(=O)(=O)N1CCN(c2ccccc2)CC1 | . | . | . | . | 50µM* | .
CCNC(=S)NS(=O)(=O)c1ccc(CC)cc1 | 0% | -1% | 2 | -10% | 28µM* | -27%
Cc1cs/c(=N\N=C\c2ccccc2)n1Cc1ccco1 | ? | 19% | -2 | ? | 14µM* | -20%
CN(C)CCCN(C(=O)COc1ccc(Cl)cc1)c1nc2ccc(F)cc2s1 | -5% | 3% | -1 | 0% | 56µM* | -23%
CC1CN(Cc2c(O)ccc3c2oc(=O)c2ccccc23)CC(C)O1 (centres undefined) | -10% | -11% | -6 | . | 0.45µM* | 79µM*
C=CCn1c(N)c(C(=O)NCc2ccco2)sc1=S | -8% | -2% | -1 | -11% | -20%[59 µM] | -14%
O=C(NCCN1CCCCC1)c1ccc(Cn2c(SCc3ccc(F)cc3)nc3cccnc32)cc1 | -11% | -2% | . | -7% | -28%[59 µM] | .
O=C(O)c1ccc2nc(-c3ccccc3)c(-c3ccccc3)nc2c1 | 0% | -1% | 12 | -2% | 12%[59 µM] | 26%
COC(=O)c1sc(=S)n(-c2cc(F)ccc2F)c1N | -5% | -3% | 1 | -6% | 12%[0.501 µM] | 50µM*
SMILES | Tau fluor counter | Tau fibril FP | Coupling enz | Tau ThT inhib | G9a block | Sfp PPTase inh
Cc1ccc(C(=O)NCC(=O)OCC(=O)c2cc(C)n(Cc3ccco3)c2C)cc1 | -11% | 6% | -1 | -14% | 45µM* | 10%
C/C=C/c1ccc(OCCCCNCc2ccco2)c(OC)c1 | -7% | 2% | 0 | -10% | 11µM* | -24%
CC1CCN(S(=O)(=O)c2ccc3c(c2)N(CC(=O)O)C(=O)CO3)CC1 | -7% | -3% | . | 1% | -18%[59 µM] | .
O=C(C1CCN(CCCc2ccccc2)CC1)N1CCCCC1 | 0% | 0% | -5 | 1% | 20µM* | 6%
COc1ccc(NC(=O)c2cccc(N3CCCS3(=O)=O)c2)cc1 | 2% | 11% | . | 0% | -6%[59 µM] | .
CCC1(C)NC(=O)N(CC(=O)NCC(=O)Nc2c(C)cc(C)cc2C)C1=O (centres undefined) | . | . | . | . | 1%[12.7 µM] | .
Cc1nn(-c2ccccc2)c(=S)c2ccccc12 | -4% | -7% | 1 | -9% | 13µM* | -23%
CCOc1ccc(NC(=O)c2c(NCc3cccnc3)sc3c2CCC(C)C3)cc1 (centres undefined) | ? | -11% | . | 16µM* | 2.2µM* | .
CCOc1ccc(C(=O)OCc2cc(=O)n3nc(C4CC4)sc3n2)cc1 | 0% | 5% | . | -6% | 5%[59 µM] | .
CSCCC(NS(=O)(=O)c1ccc2c(c1)oc(=O)n2C)C(=O)N1CCN(c2cccc(Cl)c2)CC1 (centres undefined) | -22% | -9% | . | -11% | -7%[59 µM] | .
CN(C)c1ccc(C=Nc2ccccc2C(N)=O)cc1 | -17% | 8% | -1 | ? | 18µM* | 6%
COc1ccc(-c2onc(C)c2C)cc1S(=O)(=O)N(C)Cc1ccccc1 | ? | -8% | . | -8% | -4%[59 µM] | .
COc1ccccc1NC(=O)CC(NC1CCCCC1)C(=O)O (centres undefined) | -5% | -1% | 5 | -4% | 50µM* | -1%
CCN(CC)CCN(C(=O)c1c(F)cccc1F)c1nc2cc(C)cc(C)c2s1 | -19% | -11% | -4 | -20% | 56µM* | -23%
Cc1ccc(S(=O)(=O)CC(=O)Nc2sc3c(c2C(N)=O)CCCC3)cc1 | -19% | -9% | . | ? | -22%[59 µM] | .
CCc1nnc(NC(=O)CCC(=O)N2CCN(Cc3ccc(F)cc3)CC2)s1 | . | . | -4 | . | 17% | 6%
Cc1ccc(-n2cc3c(-c4cccc(Br)c4)nnc(C)c3n2)cc1 | -12% | 2% | 4 | -9% | -32% | -10%
COC(=O)C1=C(C)N(Cc2ccc(C)cc2)C(=O)/C1=C\c1cc(OC)c(OC)c(OC)c1 | -16% | -8% | -1 | ? | 25µM* | -16%
O=C(COc1ccccc1)NCC(=O)Nc1ccc(S(=O)(=O)NCc2ccco2)cc1 | -14% | ? | 1 | 1% | ? | 2%
Cn1ccnc1C(=O)c1cccc(Br)c1 | . | . | -2 | . | 16% | 10%
O=c1cnnc(N/N=C/c2ccc3c(c2)OCO3)[nH]1 | 6% | 0% | -1 | . | 45µM* | ?
COc1ccc2nc(/C(C#N)=C\c3ccc(Oc4ccc([N+](=O)[O-])cn4)cc3)[nH]c2c1 | ? | -13% | 0 | 5µM* | 5%[59 µM] | 2%
CC(C)(C)c1ccc(/C=N/Nc2cccc(C(=O)O)c2)cc1 | -5% | 9% | 3 | ? | 28µM* | 13%
COC(=O)N[C@@H](/C=C/c1ccccc1)C[N+](=O)[O-] | -5% | -5% | 3 | 1% | . | 14%
Cc1ccc(S(=O)(=O)N2CN(CC3CCCO3)c3nc4ccccc4nc32)cc1 (centres undefined) | . | . | . | . | 28µM* | -1%
